# Laboratory results as given in article PMC8384837, “Expanding the binding specificity for RNA recognition by a PUF domain”.
# What was measured:
# Assay in all cases: yeast three-hybrid, YBZ-1, SC-Leu-His + 0.5 mM 3-AT, 4 days
# Conditions in all cases: tags: N-Gal4 AD-HA kept; label: inside an RPR1-promoter hybrid RNA with tandem MS2 sites; ssRNA
# PUM1 PUF domain R5-KRE = PUM1 PUF domain R5-KRE (Homo sapiens, UniProt Q14671 828-1176, C1007K;Q1011E)
# In short: (§1)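 Repeat regions from input (SC-Leu) and selection (SC-Leu-His + 0.5 mM 3-AT) plates were PCR-amplified and Illumina-sequenced after four days of growth. The cells were strain YBZ-1 with a LexA–MS2 coat fusion and a HIS3 reporter, co-expressing Pumilio-1 PUF domain libraries and matching RNA elements from a centromeric plasmid. The interaction score is the log change in variant frequency from input to selection, taken in log2 with a pseudocount of 1 for absent variants.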
# PUM1 PUF domain R5-KSW = PUM1 PUF domain R5-KSW (Homo sapiens, UniProt Q14671 828-1176, C1007K;R1008S;Q1011W)
# In short: as §1
# PUM1 PUF domain R3-GYF = PUM1 PUF domain R3-GYF (Homo sapiens, UniProt Q14671 828-1176, C935G;R936Y;Q939F)
# In short: as §1
# PUM1 PUF domain R3-YRF = PUM1 PUF domain R3-YRF (Homo sapiens, UniProt Q14671 828-1176, C935Y;Q939F)
# In short: as §1
# PUM1 PUF domain R3-RQE = PUM1 PUF domain R3-RQE (Homo sapiens, UniProt Q14671 828-1176, C935R;R936Q;Q939E)
# In short: as §1
# PUM1 PUF domain R3-RQP = PUM1 PUF domain R3-RQP (Homo sapiens, UniProt Q14671 828-1176, C935R;R936Q;Q939P)
# In short: as §1
# PUM1 PUF domain R8-YYK = PUM1 PUF domain R8-YYK (Homo sapiens, UniProt Q14671 828-1176, N1122Y;Q1126K)
# In short: as §1
# PUM1 PUF domain R4-NRR = PUM1 PUF domain R4-NRR (Homo sapiens, UniProt Q14671 828-1176, H972R;Q975R)
# In short: as §1
# PUM1 PUF domain R7-ERQ = PUM1 PUF domain R7-ERQ (Homo sapiens, UniProt Q14671 828-1176, S1079E;N1080R;E1083Q)
# In short: as §1
# Chain of PUM1 PUF domain R7-ERQ (Q14671 828-1176 S1079E/N1080R/E1083Q): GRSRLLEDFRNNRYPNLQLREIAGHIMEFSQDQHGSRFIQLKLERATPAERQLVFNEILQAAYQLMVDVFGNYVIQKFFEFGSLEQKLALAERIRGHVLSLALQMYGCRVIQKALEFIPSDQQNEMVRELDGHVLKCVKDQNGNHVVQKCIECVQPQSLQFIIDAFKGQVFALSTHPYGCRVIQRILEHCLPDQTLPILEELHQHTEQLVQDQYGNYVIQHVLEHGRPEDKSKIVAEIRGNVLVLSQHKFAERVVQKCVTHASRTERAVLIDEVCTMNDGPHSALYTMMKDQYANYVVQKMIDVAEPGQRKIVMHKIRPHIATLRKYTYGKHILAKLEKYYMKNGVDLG
# Chain of PUM1 PUF domain R5-KRE (Q14671 828-1176 C1007K/Q1011E): as the sequence (Q14671 828-1176 S1079E/N1080R/E1083Q) above, with C180K, Q184E, E252S, R253N, Q256E counted along it
# Chain of PUM1 PUF domain R5-KSW (Q14671 828-1176 C1007K/R1008S/Q1011W): as the sequence (Q14671 828-1176 S1079E/N1080R/E1083Q) above, with C180K, R181S, Q184W, E252S, R253N, Q256E counted along it
sequence,measurement,setting,value
GGCUAGAACUAGUGGAUCCCCCGGCGCCCGGCGGCUCGAGCCCGGGUAAGUGUCAAUAGUCUGCAUGCCGCCGGGCGCCAUGCCUGCAGGUCGACUCUAGAAAACAUG,binding signal,PUM1 PUF domain R5-KRE,2.98 log2 enrichment (interaction score)
same,binding signal,PUM1 PUF domain R5-KSW,2.82 log2 enrichment (interaction score)
GGCUAGAACUAGUGGAUCCCCCGGCGCCCGGCGGCUCGAGCCCGGGUAAGUGUAAAUAGUCUGCAUGCCGCCGGGCGCCAUGCCUGCAGGUCGACUCUAGAAAACAUG,binding signal,PUM1 PUF domain R3-GYF,5.74 log2 enrichment (interaction score)
same,binding signal,PUM1 PUF domain R3-YRF,1.16 log2 enrichment (interaction score)
GGCUAGAACUAGUGGAUCCCCCGGCGCCCGGCGGCUCGAGCCCGGGUAAGUGUAAUUAGUCUGCAUGCCGCCGGGCGCCAUGCCUGCAGGUCGACUCUAGAAAACAUG,binding signal,PUM1 PUF domain R3-RQE,2.81 log2 enrichment (interaction score)
same,binding signal,PUM1 PUF domain R3-RQP,3.85 log2 enrichment (interaction score)
GGCUAGAACUAGUGGAUCCCCCGGCGCCCGGCGGCUCGAGCCCGGGUAAGCGUAAAUAGUCUGCAUGCCGCCGGGCGCCAUGCCUGCAGGUCGACUCUAGAAAACAUG,binding signal,PUM1 PUF domain R8-YYK,4.78 log2 enrichment (interaction score)
GGCUAGAACUAGUGGAUCCCCCGGCGCCCGGCGGCUCGAGCCCGGGUAAGUGUACAUAGUCUGCAUGCCGCCGGGCGCCAUGCCUGCAGGUCGACUCUAGAAAACAUG,binding signal,PUM1 PUF domain R4-NRR,3.57 log2 enrichment (interaction score)
GGCUAGAACUAGUGGAUCCCCCGGCGCCCGGCGGCUCGAGCCCGGGUAAGUGUAUAUAGUCUGCAUGCCGCCGGGCGCCAUGCCUGCAGGUCGACUCUAGAAAACAUG,binding signal,PUM1 PUF domain R4-NRR,1.51 log2 enrichment (interaction score)
GGCUAGAACUAGUGGAUCCCCCGGCGCCCGGCGGCUCGAGCCCGGGUAAGUCUAAAUAGUCUGCAUGCCGCCGGGCGCCAUGCCUGCAGGUCGACUCUAGAAAACAUG,binding signal,PUM1 PUF domain R7-ERQ,2.6 log2 enrichment (interaction score)
GGCUAGAACUAGUGGAUCCCCCGGCGCCCGGCGGCUCGAGCCCGGGUAAGUGUAAGUAGUCUGCAUGCCGCCGGGCGCCAUGCCUGCAGGUCGACUCUAGAAAACAUG,binding signal,PUM1 PUF domain R3-YRF,5.65 log2 enrichment (interaction score)
